# Legend:
# Assay in all cases: DAPPL (digital affinity profiling via proximity ligation, sequencing); 10 mM Tris-HCl pH 7.5, 50 mM NaCl, 1 mM DTT, 4% glycerol, room temperature, 30 min; GST-TFs on glutathione beads, 16-mer random dsDNA library, 0.1% formaldehyde crosslink after washing; high values mean tight binding
# [1] = target: T1, FLI1 (Homo sapiens, UniProt Q01543 1-452); details: protein: recombinant; tags: N-terminal GST; dsDNA, one strand shown
# T1 sequence: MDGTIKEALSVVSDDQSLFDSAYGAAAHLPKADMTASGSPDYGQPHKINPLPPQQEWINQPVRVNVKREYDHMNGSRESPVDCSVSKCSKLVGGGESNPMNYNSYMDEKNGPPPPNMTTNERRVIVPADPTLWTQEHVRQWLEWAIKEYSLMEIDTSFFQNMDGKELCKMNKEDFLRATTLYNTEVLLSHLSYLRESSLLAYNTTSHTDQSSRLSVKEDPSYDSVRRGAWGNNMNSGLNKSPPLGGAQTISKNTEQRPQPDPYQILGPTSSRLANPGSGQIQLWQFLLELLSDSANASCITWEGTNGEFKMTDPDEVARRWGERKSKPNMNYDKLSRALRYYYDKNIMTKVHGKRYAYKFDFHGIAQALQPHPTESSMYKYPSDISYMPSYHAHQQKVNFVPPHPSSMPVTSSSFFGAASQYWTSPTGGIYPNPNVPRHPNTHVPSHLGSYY
# How it was run: (§1)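 Human transcription factors fused to GST were expressed in yeast, captured on glutathione beads, given DNA barcodes and pooled with a GST-only negative control. Pools were incubated with 200 nmole of a 16-mer random double-stranded DNA library in Tris/NaCl/DTT/glycerol buffer at room temperature for 30 min. They were then washed, crosslinked with 0.1% formaldehyde, proximity-ligated (BsaI/T4 ligase, 1 h, 37 °C), PCR-amplified and sequenced on an Illumina NextSeq500. Binding signal is each 6-mer's read frequency for a factor divided by its frequency for the GST control.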
# [2] = target: T2, ELK1 (Homo sapiens, UniProt P19419 1-428); details: protein: recombinant; tags: N-terminal GST; dsDNA, one strand shown
# T2 sequence: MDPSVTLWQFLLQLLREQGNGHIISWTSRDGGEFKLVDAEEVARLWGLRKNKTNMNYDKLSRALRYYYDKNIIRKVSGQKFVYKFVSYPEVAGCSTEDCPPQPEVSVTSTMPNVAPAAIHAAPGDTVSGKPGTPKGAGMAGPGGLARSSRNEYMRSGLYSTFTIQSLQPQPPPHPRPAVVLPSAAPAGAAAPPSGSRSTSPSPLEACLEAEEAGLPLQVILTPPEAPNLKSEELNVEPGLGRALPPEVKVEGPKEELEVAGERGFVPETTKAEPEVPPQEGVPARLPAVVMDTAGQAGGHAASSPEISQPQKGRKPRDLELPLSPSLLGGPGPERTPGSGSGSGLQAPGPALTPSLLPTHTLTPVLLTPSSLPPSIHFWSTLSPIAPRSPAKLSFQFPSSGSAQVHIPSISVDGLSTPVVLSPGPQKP
# How it was run: as §1
# [3] = target: T3, GABPA (Homo sapiens, UniProt Q06546 1-454); details: protein: recombinant; tags: N-terminal GST; dsDNA, one strand shown
# T3 sequence: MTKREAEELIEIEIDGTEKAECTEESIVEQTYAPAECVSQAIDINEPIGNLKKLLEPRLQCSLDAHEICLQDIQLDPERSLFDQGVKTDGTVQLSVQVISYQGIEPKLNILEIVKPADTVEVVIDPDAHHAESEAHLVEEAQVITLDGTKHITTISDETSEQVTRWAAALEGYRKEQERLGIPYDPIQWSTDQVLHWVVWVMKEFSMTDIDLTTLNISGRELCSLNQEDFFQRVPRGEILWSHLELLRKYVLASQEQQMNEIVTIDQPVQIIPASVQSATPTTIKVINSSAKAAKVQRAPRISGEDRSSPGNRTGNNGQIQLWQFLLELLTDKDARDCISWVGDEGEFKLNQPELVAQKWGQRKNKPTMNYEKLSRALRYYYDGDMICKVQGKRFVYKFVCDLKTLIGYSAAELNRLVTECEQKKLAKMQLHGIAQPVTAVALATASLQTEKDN
# How it was run: as §1
# [4] = target: T4, ERG (Homo sapiens, UniProt P11308 1-479); details: protein: recombinant; tags: N-terminal GST; dsDNA, one strand shown
# T4 sequence: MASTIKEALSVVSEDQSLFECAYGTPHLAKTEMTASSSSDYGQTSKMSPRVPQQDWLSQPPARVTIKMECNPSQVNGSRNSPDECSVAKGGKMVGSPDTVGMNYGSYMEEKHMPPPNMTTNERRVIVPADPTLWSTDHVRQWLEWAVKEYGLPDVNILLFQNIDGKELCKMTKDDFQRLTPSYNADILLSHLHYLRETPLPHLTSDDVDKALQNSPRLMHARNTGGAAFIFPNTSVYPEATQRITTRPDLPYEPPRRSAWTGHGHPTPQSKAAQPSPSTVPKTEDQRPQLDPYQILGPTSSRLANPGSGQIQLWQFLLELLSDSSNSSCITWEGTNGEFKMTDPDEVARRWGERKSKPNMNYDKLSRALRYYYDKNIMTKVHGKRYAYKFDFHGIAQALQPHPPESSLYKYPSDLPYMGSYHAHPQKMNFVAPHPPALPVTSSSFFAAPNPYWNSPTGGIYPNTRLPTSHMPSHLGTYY
# How it was run: as §1
# [5] = target: ELF1 (Homo sapiens, UniProt P32519 1-619); details: protein: recombinant; tags: N-terminal GST; dsDNA, one strand shown
# Sequence of ELF1 (P32519 whole entry): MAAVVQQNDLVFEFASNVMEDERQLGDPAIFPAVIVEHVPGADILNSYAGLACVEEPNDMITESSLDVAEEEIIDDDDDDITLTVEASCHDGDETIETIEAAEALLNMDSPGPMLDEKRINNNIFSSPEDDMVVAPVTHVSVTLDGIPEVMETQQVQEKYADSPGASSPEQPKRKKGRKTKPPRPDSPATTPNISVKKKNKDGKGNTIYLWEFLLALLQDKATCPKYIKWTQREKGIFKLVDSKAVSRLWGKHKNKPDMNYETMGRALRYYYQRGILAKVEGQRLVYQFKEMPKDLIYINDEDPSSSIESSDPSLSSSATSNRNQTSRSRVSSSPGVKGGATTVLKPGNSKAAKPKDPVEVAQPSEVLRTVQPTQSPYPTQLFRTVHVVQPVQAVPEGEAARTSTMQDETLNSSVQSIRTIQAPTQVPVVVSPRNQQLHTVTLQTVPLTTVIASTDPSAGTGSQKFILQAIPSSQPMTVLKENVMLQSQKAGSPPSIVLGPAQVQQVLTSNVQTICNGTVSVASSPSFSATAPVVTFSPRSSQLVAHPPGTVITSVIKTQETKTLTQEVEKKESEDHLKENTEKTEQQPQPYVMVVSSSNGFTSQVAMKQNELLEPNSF
# How it was run: as §1
# [6] = target: T5, EHF (Homo sapiens, UniProt Q9NZC4 1-300); details: protein: recombinant; tags: N-terminal GST; dsDNA, one strand shown
# T5 sequence: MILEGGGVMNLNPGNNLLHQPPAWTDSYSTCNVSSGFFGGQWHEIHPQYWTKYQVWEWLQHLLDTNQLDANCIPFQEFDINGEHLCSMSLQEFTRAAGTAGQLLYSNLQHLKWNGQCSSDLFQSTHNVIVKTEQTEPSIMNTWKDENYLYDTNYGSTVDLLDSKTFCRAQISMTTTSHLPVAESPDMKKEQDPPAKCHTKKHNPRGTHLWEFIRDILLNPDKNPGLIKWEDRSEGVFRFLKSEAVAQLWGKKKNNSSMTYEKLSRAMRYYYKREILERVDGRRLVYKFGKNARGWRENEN
# How it was run: as §1
# [7] = target: SPI1 (Homo sapiens, UniProt P17947 1-270); details: protein: recombinant; tags: N-terminal GST; dsDNA, one strand shown
# How it was run: as §1
# [8] = target: SPIB (Homo sapiens, UniProt Q01892 1-262); details: protein: recombinant; tags: N-terminal GST; dsDNA, one strand shown
# Sequence of SPIB (Q01892 whole entry): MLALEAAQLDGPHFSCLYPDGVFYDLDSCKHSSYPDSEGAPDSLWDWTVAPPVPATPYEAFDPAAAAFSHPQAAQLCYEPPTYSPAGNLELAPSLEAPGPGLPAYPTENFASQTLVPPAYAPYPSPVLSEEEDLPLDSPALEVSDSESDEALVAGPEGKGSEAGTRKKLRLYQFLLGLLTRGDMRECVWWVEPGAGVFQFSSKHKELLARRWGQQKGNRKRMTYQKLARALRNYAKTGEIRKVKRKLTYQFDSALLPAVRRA
# How it was run: as §1
# [9] = target: T6, ELK3 (Homo sapiens, UniProt P41970 1-407); details: protein: recombinant; tags: N-terminal GST; dsDNA, one strand shown
# T6 sequence: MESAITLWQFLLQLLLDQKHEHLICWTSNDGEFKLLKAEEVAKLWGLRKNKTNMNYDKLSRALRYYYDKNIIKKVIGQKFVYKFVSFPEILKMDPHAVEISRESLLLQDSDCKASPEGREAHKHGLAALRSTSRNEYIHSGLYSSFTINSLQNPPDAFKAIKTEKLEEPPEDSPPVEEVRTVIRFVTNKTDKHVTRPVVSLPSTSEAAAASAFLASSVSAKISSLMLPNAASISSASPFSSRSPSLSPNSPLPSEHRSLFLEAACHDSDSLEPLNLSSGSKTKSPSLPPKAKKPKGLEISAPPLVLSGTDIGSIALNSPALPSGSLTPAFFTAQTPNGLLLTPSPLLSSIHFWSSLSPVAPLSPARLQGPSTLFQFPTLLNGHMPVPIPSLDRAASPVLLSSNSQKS
# How it was run: as §1
# [10] = target: T7, FEV (Homo sapiens, UniProt Q99581 1-238); details: protein: recombinant; tags: N-terminal GST; dsDNA, one strand shown
# T7 sequence: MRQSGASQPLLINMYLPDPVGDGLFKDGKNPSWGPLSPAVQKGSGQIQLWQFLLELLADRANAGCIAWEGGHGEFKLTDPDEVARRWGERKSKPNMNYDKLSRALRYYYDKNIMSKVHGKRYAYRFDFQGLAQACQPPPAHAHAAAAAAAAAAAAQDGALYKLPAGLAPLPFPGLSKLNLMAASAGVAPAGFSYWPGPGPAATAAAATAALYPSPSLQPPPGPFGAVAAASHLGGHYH
# How it was run: as §1
# [11] = target: ETV5 (Homo sapiens, UniProt P41161 1-510); details: protein: recombinant; tags: N-terminal GST; dsDNA, one strand shown
# Sequence of ETV5 (P41161 whole entry): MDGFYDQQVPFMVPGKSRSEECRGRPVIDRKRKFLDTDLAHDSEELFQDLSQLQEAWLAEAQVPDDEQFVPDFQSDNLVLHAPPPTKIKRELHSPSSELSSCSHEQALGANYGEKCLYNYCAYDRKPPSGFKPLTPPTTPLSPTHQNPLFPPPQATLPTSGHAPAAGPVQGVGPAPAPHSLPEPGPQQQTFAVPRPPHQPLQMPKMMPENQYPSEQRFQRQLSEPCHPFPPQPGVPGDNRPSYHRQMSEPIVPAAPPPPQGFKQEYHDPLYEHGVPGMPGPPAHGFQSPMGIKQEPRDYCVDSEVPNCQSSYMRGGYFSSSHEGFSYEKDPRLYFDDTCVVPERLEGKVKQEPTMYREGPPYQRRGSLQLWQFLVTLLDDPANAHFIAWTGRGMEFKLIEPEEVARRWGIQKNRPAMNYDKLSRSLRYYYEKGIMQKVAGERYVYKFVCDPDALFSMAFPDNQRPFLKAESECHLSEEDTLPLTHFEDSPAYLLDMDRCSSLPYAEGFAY
# How it was run: as §1
# [12] = target: HSF1 (Homo sapiens, UniProt Q00613 1-529); details: protein: recombinant; tags: N-terminal GST; chain copies: 3; dsDNA, one strand shown
# Sequence of HSF1 (Q00613 whole entry): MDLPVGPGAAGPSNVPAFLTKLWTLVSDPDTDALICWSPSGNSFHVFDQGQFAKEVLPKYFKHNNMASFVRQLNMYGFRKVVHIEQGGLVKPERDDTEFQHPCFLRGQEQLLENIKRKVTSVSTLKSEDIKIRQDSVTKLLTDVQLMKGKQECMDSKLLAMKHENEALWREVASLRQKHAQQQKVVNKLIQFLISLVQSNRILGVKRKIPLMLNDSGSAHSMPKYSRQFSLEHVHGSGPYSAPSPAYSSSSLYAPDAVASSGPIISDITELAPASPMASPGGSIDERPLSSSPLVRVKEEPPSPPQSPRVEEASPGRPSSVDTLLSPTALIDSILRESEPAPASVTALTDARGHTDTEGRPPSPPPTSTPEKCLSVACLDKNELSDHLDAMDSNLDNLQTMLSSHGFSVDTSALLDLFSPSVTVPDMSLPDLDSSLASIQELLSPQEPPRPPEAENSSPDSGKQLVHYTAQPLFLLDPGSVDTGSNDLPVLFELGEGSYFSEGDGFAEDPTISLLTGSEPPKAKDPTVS
# How it was run: as §1
# [13] = target: T8, SPIC (Homo sapiens, UniProt Q8N5J4 1-248); details: protein: recombinant; tags: N-terminal GST; dsDNA, one strand shown
# T8 sequence: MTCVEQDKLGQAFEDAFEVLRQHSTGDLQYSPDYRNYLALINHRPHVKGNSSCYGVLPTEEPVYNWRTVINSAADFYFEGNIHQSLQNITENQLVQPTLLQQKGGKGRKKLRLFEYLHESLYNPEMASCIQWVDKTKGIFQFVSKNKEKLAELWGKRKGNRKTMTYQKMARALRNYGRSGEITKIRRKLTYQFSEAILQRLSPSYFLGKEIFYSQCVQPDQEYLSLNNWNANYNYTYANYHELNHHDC
# How it was run: as §1
# [14] = target: ELF4 (Homo sapiens, UniProt Q99607 1-663); details: protein: recombinant; tags: N-terminal GST; dsDNA, one strand shown
# Sequence of ELF4 (Q99607 whole entry): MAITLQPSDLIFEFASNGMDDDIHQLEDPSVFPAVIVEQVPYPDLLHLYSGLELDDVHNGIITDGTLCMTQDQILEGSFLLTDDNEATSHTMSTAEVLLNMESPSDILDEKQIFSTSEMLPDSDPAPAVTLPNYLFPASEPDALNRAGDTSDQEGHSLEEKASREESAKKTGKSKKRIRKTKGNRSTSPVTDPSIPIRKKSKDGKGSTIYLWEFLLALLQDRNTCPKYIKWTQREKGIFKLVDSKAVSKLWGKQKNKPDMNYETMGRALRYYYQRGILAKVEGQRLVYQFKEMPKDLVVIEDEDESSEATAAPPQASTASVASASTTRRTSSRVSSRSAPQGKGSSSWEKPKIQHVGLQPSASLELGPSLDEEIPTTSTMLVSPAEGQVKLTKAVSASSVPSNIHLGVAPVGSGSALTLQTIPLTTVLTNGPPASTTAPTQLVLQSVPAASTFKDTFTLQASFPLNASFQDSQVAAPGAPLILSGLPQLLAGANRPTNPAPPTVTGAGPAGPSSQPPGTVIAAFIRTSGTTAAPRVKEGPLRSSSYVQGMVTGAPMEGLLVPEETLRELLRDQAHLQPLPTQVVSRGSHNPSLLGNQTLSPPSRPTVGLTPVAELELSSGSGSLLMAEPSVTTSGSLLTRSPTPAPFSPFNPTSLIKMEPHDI
# How it was run: as §1
# [15] = target: T9, ELK4 (Homo sapiens, UniProt P28324-2 1-405); details: protein: recombinant; tags: N-terminal GST; dsDNA, one strand shown
# T9 sequence: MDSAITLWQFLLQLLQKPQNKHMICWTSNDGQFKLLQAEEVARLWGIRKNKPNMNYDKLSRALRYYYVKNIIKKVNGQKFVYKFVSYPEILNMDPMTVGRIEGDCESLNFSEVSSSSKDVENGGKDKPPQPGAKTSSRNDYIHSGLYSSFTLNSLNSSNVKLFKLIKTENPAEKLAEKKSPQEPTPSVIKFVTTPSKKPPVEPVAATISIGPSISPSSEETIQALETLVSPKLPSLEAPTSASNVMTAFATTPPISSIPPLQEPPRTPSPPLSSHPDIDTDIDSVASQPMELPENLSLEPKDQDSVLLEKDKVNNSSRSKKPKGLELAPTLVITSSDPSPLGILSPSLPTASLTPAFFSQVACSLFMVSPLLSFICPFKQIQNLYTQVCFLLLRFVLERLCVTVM
# How it was run: as §1
# [16] = target: T10, ETV2 (Homo sapiens, UniProt O00321 1-342); details: protein: recombinant; tags: N-terminal GST; dsDNA, one strand shown
# T10 sequence: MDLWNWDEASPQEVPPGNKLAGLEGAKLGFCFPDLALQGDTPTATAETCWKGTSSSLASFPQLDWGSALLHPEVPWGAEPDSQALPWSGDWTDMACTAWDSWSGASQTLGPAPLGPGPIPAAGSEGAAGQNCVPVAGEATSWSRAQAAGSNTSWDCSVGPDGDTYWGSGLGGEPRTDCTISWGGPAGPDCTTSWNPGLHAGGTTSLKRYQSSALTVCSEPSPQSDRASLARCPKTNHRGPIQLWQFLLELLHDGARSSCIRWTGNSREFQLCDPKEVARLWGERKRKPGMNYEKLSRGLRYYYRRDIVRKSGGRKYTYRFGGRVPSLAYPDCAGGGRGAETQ
# How it was run: as §1
# [17] = target: T11, ELF3 (Homo sapiens, UniProt P78545 1-371); details: protein: recombinant; tags: N-terminal GST; dsDNA, one strand shown
# T11 sequence: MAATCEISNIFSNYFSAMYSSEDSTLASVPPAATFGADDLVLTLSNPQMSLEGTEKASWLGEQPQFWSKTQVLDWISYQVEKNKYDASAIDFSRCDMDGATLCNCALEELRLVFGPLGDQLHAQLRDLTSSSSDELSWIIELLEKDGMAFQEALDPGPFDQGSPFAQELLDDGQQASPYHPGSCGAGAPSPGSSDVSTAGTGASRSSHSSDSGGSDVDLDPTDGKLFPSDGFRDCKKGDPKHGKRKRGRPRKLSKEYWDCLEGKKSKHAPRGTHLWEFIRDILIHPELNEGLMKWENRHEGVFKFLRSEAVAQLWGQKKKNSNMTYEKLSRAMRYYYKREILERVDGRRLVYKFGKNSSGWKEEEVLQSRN
# How it was run: as §1
# [18] = target: CRX (Homo sapiens, UniProt O43186 1-299); details: protein: recombinant; tags: N-terminal GST; dsDNA, one strand shown
# Sequence of CRX (O43186 whole entry): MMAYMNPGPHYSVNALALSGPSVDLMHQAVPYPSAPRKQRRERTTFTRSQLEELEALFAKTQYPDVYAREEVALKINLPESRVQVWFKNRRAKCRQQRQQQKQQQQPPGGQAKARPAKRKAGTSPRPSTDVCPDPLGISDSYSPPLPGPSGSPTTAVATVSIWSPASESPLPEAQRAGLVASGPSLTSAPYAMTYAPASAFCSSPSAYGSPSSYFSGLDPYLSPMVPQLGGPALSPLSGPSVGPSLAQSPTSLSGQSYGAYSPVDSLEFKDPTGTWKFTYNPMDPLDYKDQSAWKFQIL
# How it was run: as §1
# [19] = target: ETV1 (Homo sapiens, UniProt P50549 1-477); details: protein: recombinant; tags: N-terminal GST; dsDNA, one strand shown
# Sequence of ETV1 (P50549 whole entry): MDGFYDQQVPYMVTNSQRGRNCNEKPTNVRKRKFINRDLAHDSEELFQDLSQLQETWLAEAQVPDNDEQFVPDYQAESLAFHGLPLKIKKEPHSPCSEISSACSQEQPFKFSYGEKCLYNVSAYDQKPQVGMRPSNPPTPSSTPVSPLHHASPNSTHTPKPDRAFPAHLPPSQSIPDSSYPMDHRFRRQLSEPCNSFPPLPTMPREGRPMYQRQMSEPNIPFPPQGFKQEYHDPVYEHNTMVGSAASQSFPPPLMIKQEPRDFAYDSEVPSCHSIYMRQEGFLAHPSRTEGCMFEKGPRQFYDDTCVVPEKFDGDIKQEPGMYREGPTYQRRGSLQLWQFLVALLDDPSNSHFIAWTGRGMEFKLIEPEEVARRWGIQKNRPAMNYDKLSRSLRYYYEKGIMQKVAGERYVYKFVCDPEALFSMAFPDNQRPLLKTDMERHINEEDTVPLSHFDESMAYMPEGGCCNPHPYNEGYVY
# How it was run: as §1
sequence,measurement,setting,value
TACTCC,binding signal,[1],"1.3 fold enrichment (6-mer frequency, TF over GST control)"
same,binding signal,[2],"1.2 fold enrichment (6-mer frequency, TF over GST control)"
same,binding signal,[3],"1.49 fold enrichment (6-mer frequency, TF over GST control)"
same,binding signal,[4],"1.35 fold enrichment (6-mer frequency, TF over GST control)"
same,binding signal,[5],"1.37 fold enrichment (6-mer frequency, TF over GST control)"
same,binding signal,[6],"1.26 fold enrichment (6-mer frequency, TF over GST control)"
same,binding signal,[7],"1.24 fold enrichment (6-mer frequency, TF over GST control)"
same,binding signal,[8],"1.23 fold enrichment (6-mer frequency, TF over GST control)"
same,binding signal,[9],"1.44 fold enrichment (6-mer frequency, TF over GST control)"
same,binding signal,[10],"1.25 fold enrichment (6-mer frequency, TF over GST control)"
same,binding signal,[11],"1.27 fold enrichment (6-mer frequency, TF over GST control)"
same,binding signal,[12],"1.18 fold enrichment (6-mer frequency, TF over GST control)"
same,binding signal,[13],"1.23 fold enrichment (6-mer frequency, TF over GST control)"
same,binding signal,[14],"1.26 fold enrichment (6-mer frequency, TF over GST control)"
same,binding signal,[15],"1.19 fold enrichment (6-mer frequency, TF over GST control)"
same,binding signal,[16],"1.25 fold enrichment (6-mer frequency, TF over GST control)"
same,binding signal,[17],"1.11 fold enrichment (6-mer frequency, TF over GST control)"
same,binding signal,[18],"1.26 fold enrichment (6-mer frequency, TF over GST control)"
same,binding signal,[19],"1.24 fold enrichment (6-mer frequency, TF over GST control)"

# Reference: PMC7862700, “An all-to-all approach to the identification of sequence-specific readers for epigenetic DNA modifications on cytosine”
